Molecules are shown by their SMILES.

Test [1] in a line: qHTS profiling of the MIPE4 collection as inhibitors of Plasmodium falciparum (3D7) proliferation (AID 743344).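 Note: scaled between DMSO vehicle wells and 0.29 µM artemisinin as full inhibition.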 Conditions: P. falciparum 3D7 in erythrocytes, SYBR Green DNA fluorescence, 72 h; at 28.5 µM unless noted. In outline: (§1)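 Erythrocytes infected with P. falciparum (0.3% parasitemia, 2.5% hematocrit) incubated with compounds 72 h at 37 C, 5% CO2. Lysis with saponin/Triton buffer containing SYBR Green I, overnight at room temperature in the dark; DNA fluorescence (485/535 nm) normalised to 0.29 uM artemisinin and DMSO.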

Test [2] can be described thus: qHTS profiling of the MIPE4 collection as inhibitors of Plasmodium falciparum (DD2) proliferation (AID 743345). The settings on record: P. falciparum Dd2 in erythrocytes, SYBR Green DNA, 72 h; at 28.5 µM unless noted. The gist of the method: as §1
(In qHTS, concentration-response curves come from the screen itself.)

The nature of test [3]: qHTS profiling of the MIPE4 collection as inhibitors of Plasmodium falciparum (DD2) proliferation (Rep 2) (AID 743346). The settings on record: P. falciparum Dd2 in erythrocytes, SYBR Green DNA, 72 h; at 28.5 µM unless noted. In outline:
as §1

The nature of test [4]: qHTS profiling of the MIPE4 collection as inhibitors of Plasmodium falciparum (HB3) proliferation (AID 743347).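 Note: plate controls were DMSO vehicle wells for no effect and artemisinin wells for full effect.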 The settings on record: P. falciparum HB3 in erythrocytes, SYBR Green DNA, 72 h; at 28.5 µM unless noted. In outline:
as §1

Test [5] is described as follows: High-throughput drug toxicity screening in the BPDCN cell line Gen2.2 (AID 1224824).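 Note: cells exposed to compounds for 48 h before reading.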 Conditions: Gen2.2 BPDCN cells; at 45.8 µM (top of the series) unless noted. In outline: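 Gen2.2 cells, 500 per well in phenol red-free RPMI with 10% FBS, exposed to compounds 48 h at 37 C, 5% CO2; viability by CellTiter-Glo luminescence. Percent activity scaled to DMSO (100%) and 9.2 uM bortezomib final (0%).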

`CO[C@@]12[C@H](COC(N)=O)C3=C(C(=O)C(C)=C(N)C3=O)N1C[C@@H]1N[C@@H]12`: in test [1], the parasite growth, % of DMSO control was 6.13%. Besides, the parasite growth remaining, % of DMSO control (lower = more inhibition) in test [2] stood at 7.06%. The parasite growth, % of control (lower = inhibition) in test [3] is 6.98%. Further, in test [4], the growth, % of control is 2.97%. The cell viability, % of control (lower = more cytotoxic) in test [5] came out at 2.55%.

Consider `O=C(O)CSCC(=O)NC1CCSC1=O` (stereo not given), for which the parasite growth, % of DMSO control in test [1] is 102%. In test [2], the parasite growth remaining, % of DMSO control (lower = more inhibition) stood at 139%. Moreover, the parasite growth, % of control (lower = inhibition) in test [3] came out at 124%. Moreover, in test [4], the growth, % of control was 99.2%. In addition, the cell viability, % of control (lower = more cytotoxic) in test [5] was found to be 118%.

The molecule `O=c1oc2c(O)c(O)cc3c(=O)oc4c(O)c(O)cc1c4c23` returned a parasite growth, % of DMSO control in test [1] of 4.91%. Also, in test [2], the parasite growth remaining, % of DMSO control (lower = more inhibition) turned out to be 7.22%. Also, the parasite growth, % of control (lower = inhibition) in test [3] came to 5.89%. The same molecule showed a growth, % of control in test [4] of 6.72%. Also, the cell viability, % of control (lower = more cytotoxic) in test [5] was found to be 225%.

Molecule `COc1nc(N)nc2c1ncn2[C@@H]1O[C@H](CO)[C@@H](O)[C@@H]1O` registered a parasite growth, % of DMSO control in test [1] of 77.9%. Also, the parasite growth remaining, % of DMSO control (lower = more inhibition) in test [2] is 85.4%. The parasite growth, % of control (lower = inhibition) in test [3] is 37.8%. This molecule also yielded a growth, % of control in test [4] of 85.6%. In addition, the cell viability, % of control (lower = more cytotoxic) in test [5] is 82.2%.

As for `Cn1c(=O)c2c(ncn2CC(O)CO)n(C)c1=O` (stereo not given), in test [1], the parasite growth, % of DMSO control was determined as 85.8%. Also, the parasite growth remaining, % of DMSO control (lower = more inhibition) in test [2] turned out to be 88.3%. For the same molecule, the parasite growth, % of control (lower = inhibition) in test [3] was determined as 96.6%. In test [4], the growth, % of control worked out at 56.5%. Also, the cell viability, % of control (lower = more cytotoxic) in test [5] is 104%.

With `COc1cc(NCc2ccc3nc(N)nc(N)c3c2C)cc(OC)c1OC`, in test [1], the parasite growth, % of DMSO control came out at 15.9%. Also, the parasite growth remaining, % of DMSO control (lower = more inhibition) in test [2] stood at 7.41%. For the same molecule, the parasite growth, % of control (lower = inhibition) in test [3] was found to be 10.9%. The same molecule showed a growth, % of control in test [4] of 19.6%. The cell viability, % of control (lower = more cytotoxic) in test [5] worked out at 8.74%.

In turn, `Oc1c(Cl)cc(Cl)c2cccnc12` yielded a parasite growth, % of DMSO control in test [1] of 123%. Further, the parasite growth remaining, % of DMSO control (lower = more inhibition) in test [2] was 94.2%. Further, the parasite growth, % of control (lower = inhibition) in test [3] came out at 45.4%. Also, the growth, % of control in test [4] was determined as 347%. The cell viability, % of control (lower = more cytotoxic) in test [5] worked out at 10.5%.

In test [1], `CS(=O)(=O)c1ccc([C@@H](O)[C@@H](CO)NC(=O)C(Cl)Cl)cc1` showed a parasite growth, % of DMSO control of 40.4%. Moreover, the parasite growth remaining, % of DMSO control (lower = more inhibition) in test [2] was determined as 51.5%. In test [3], the parasite growth, % of control (lower = inhibition) was determined as 55.8%. The growth, % of control in test [4] stood at 56.8%. The cell viability, % of control (lower = more cytotoxic) in test [5] was 94.5%.

In test [1], `CCC(=O)O[C@]1(C(=O)CCl)[C@@H](C)C[C@H]2[C@@H]3CCC4=CC(=O)C=C[C@]4(C)[C@@]3(F)[C@@H](O)C[C@@]21C` displayed a parasite growth, % of DMSO control of 6.83%. Also, the parasite growth remaining, % of DMSO control (lower = more inhibition) in test [2] was found to be 55.4%. The parasite growth, % of control (lower = inhibition) in test [3] was 8.54%. This molecule also came in with a growth, % of control in test [4] of 8.53%. For the same molecule, in test [5], the cell viability, % of control (lower = more cytotoxic) turned out to be 44.1%.

In test [1], `CCCN[C@H]1CCc2nc(N)sc2C1` displayed a parasite growth, % of DMSO control of 5.95%. The parasite growth remaining, % of DMSO control (lower = more inhibition) in test [2] was determined as 92.8%. The parasite growth, % of control (lower = inhibition) in test [3] stood at 8.29%. In addition, the growth, % of control in test [4] worked out at 6.99%. The cell viability, % of control (lower = more cytotoxic) in test [5] worked out at 133%.

Regarding `NC(=O)c1cccc(N)c1`, the parasite growth, % of DMSO control in test [1] is 96.3%. The parasite growth remaining, % of DMSO control (lower = more inhibition) in test [2] was 95.5%. In addition, the parasite growth, % of control (lower = inhibition) in test [3] is 93.2%. The molecule also yielded a growth, % of control in test [4] of 54.9%. For the same molecule, the cell viability, % of control (lower = more cytotoxic) in test [5] amounted to 84.2%.

Consider `CN(CCOc1ccc(CC2SC(=O)NC2=O)cc1)c1ccccn1` (stereo not given), for which the parasite growth, % of DMSO control in test [1] amounted to 98.7%. The parasite growth remaining, % of DMSO control (lower = more inhibition) in test [2] was 93.4%. Moreover, the parasite growth, % of control (lower = inhibition) in test [3] was found to be 95.7%. For the same molecule, the growth, % of control in test [4] came to 60.7%. Further, the cell viability, % of control (lower = more cytotoxic) in test [5] turned out to be 101%.

Regarding `Cc1oc(=O)oc1CN1CCN(c2cc3c(cc2F)c(=O)c(C(=O)O)c2n3C(C)S2)CC1` (stereo not given), the parasite growth, % of DMSO control in test [1] turned out to be 24.1%. For the same molecule, in test [2], the parasite growth remaining, % of DMSO control (lower = more inhibition) is 12.9%. In addition, the parasite growth, % of control (lower = inhibition) in test [3] worked out at 9.67%. For the same molecule, in test [4], the growth, % of control was determined as 24.3%. Further, the cell viability, % of control (lower = more cytotoxic) in test [5] stood at 162%.

As to `COc1c(N2CCNC(C)C2)c(F)cc2c(=O)c(C(=O)O)cn(C3CC3)c12` (stereo not given), the parasite growth, % of DMSO control in test [1] stood at 17.5%. In addition, in test [2], the parasite growth remaining, % of DMSO control (lower = more inhibition) came to 11.3%. The parasite growth, % of control (lower = inhibition) in test [3] amounted to 23.4%. In addition, the growth, % of control in test [4] stood at 21.7%. Besides, the cell viability, % of control (lower = more cytotoxic) in test [5] worked out at 111%.

For the molecule `CCC(C)(C)c1ccc(CC(C)CN2C[C@@H](C)O[C@@H](C)C2)cc1` (stereo not given in full), the parasite growth, % of DMSO control in test [1] was determined as 17.4%. Further, the parasite growth remaining, % of DMSO control (lower = more inhibition) in test [2] came out at 82.2%. The parasite growth, % of control (lower = inhibition) in test [3] is 39%. Besides, the growth, % of control in test [4] was 26.4%. The cell viability, % of control (lower = more cytotoxic) in test [5] came to 129%.

With `COCCCOc1cc(C[C@@H](C[C@H](N)[C@@H](O)C[C@H](C(=O)NCC(C)(C)C(N)=O)C(C)C)C(C)C)ccc1OC`, the parasite growth, % of DMSO control in test [1] stood at 40.6%. Also, in test [2], the parasite growth remaining, % of DMSO control (lower = more inhibition) worked out at 119%. For the same molecule, the parasite growth, % of control (lower = inhibition) in test [3] was 50.1%. In test [4], this molecule showed a growth, % of control of 86.2%. For the same molecule, in test [5], the cell viability, % of control (lower = more cytotoxic) amounted to 148%.

The values above are taken from PubChem BioAssay (NCATS).
